“And” between values parts separate entries of the source, which are not always exact repeats. Equal entries are not always repeated. Records with an inconclusive call do not appear. The source made the active and inactive calls. Unless noted, the call rests on the fitted dose curve; in most records, active means well fitted curve in the direction sought with a large enough effect; inconclusive means small, poorly fitted or top-dose-only effect, or another doubt; inactive means no such curve, though single readings can be large; an effect the other way counts as inactive or inconclusive.
Experiments:
[1] = Cell Viability - SK-N-SH (AID 435; calls by dose curve;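 further: potency means the concentration at half of the fitted maximal effect; compound exposure lasted 40 h at 37 °C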); conditions: SK-N-SH neuroblastoma cell viability qHTS
Method in brief: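 Human neuroblastoma line, 40 h exposure at 37 °C, ATP quantified via luciferase luminescence; DMSO and 100 uM tamoxifen define 0 and 100% inhibition for AC50 fitting.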

[2] = Cell Viability - N2a (AID 540); conditions: N2a mouse neuroblastoma cell viability; activity change, negative = cytotoxicity: at 92.2 µM (top of the series); further: nearly all actives have a fitted effect of over 45% in size; further: potency means the concentration at half of the fitted maximal effect;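 on activity change, negative = cytotoxicity: plate controls were DMSO alone for no effect and tamoxifen control for full effect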
Method in brief: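 Mouse neuroblastoma N2a cells (1500/well) were preincubated 5 hr at 37 °C, then exposed to compounds for 40 hr at 37 °C in complete medium. Viability was read as intracellular ATP by CellTiter-Glo luminescence; AC50 from Hill fits.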

[3] = Cell Viability - SH-SY5Y (AID 544); conditions: SH-SY5Y neuroblastoma cell viability; viability change, negative = cytotoxic: at 92.2 µM (top of the series); further: nearly all actives have a fitted effect of over 55% in size; further: potency means the concentration at half of the fitted maximal effect;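 on viability change, negative = cytotoxic: 0% = DMSO alone and -100% = 100 µM tamoxifen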
Method in brief: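 Human neuroblastoma SH-SY5Y cells (1500/well) in complete medium were exposed to compounds for 40 hr at 37 °C; intracellular ATP was then quantified by CellTiter-Glo luminescence after 20 min at room temperature. AC50 came from Hill-equation concentration-response fits.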

[4] = Cell Viability - Renal Proximal Tubule (AID 545); conditions: renal proximal tubule cells viability, primary cells of rat origin; activity change, negative = cytotoxicity: at 91.7 µM (top of the series); further: nearly all actives have a fitted effect of over 40% in size; further: potency means the concentration at half of the fitted maximal effect;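 on activity change, negative = cytotoxicity: 0% = DMSO only and -100% = 100 µM tamoxifen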
Method in brief: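 In this qHTS format, normal rat kidney-derived proximal tubule cells in complete culture medium receive compound titrations, then sit 40 hours at 37 °C before luciferase-based ATP quantitation; potency is reported as AC50 from concentration-response curves.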

[5] = Cellular Toxicity (caspase-3) HepG2 (AID 654); conditions: HepG2 caspase-3 activation, luminescence; series mostly up to 92.2 µM; further: potency means the concentration at half of the fitted maximal effect;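 on caspase-3 activation: cells exposed to compound for 16 hours before reading; 0% = DMSO alone and 100% = caspase signal from 100 µM tamoxifen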
Method in brief: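 HepG2 cells (1500/well) in complete medium were treated with compounds for 16 hr at 37 °C. Caspase-3/7 activity was then read as luminescence from peptide-aminoluciferin cleavage. AC50 came from Hill fits, normalized to DMSO and 100 uM tamoxifen.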

[6] = Cellular Toxicity (caspase-3) HUV-EC-C (AID 656); conditions: HUV-EC-C cells, caspase-3 activation (apoptosis); series mostly up to 92.2 µM; further: potency means the concentration at half of the fitted maximal effect;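 on caspase-3 activation: 0% = DMSO basal and 100% = 100 µM tamoxifen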
Method in brief: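 Concentration-dependent caspase 3/7 induction was assessed in HUV-EC-C cells exposed for 16 hours. Data scaled between DMSO and tamoxifen (100 uM) controls.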

[7] = Cellular Toxicity (caspase-3) N2a (AID 665); conditions: N2a cells, luminescence; Potency: caspase-3 activation; series mostly up to 92.2 µM;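 further: compound exposure lasted 16 h at 37 °C before readout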
Method in brief: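 Mouse N2a neuroblastoma cells (1500/well) were treated with compounds for 16 h at 37 °C, then caspase-3/7 activity was read by Caspase-Glo luminescence after 1 h at room temperature. Data were normalized to DMSO and 10 uM staurosporine; AC50 from Hill fits.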

[8] = Cellular Toxicity (caspase-3) Renal Proximal Tubule (AID 667); conditions: renal proximal tubule cells, primary cells freshly taken from rat, solvent-only wells 0%, staurosporine 100%; series mostly up to 91.7 µM;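 further: cells exposed to compound for 16 hours at 37 °C before detection; 0% = DMSO basal and 100% = 10 µM staurosporine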
Method in brief: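 Caspase-Glo 3/7 read-out, rat primary kidney proximal tubule cells. Compound exposure 16 h, 37 °C; detection after 1 h at RT. Activity scaled to DMSO and 10 uM staurosporine.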

[9] = biological target: Cytochrome P450 3A4 (Homo sapiens) (UniProt P08684); experiment: qHTS Assay for Activators of Cytochrome P450 3A4 (AID 885); conditions: recombinant CYP3A4, Luciferin-PPXE luminescence, 60 min; series mostly up to 57.1 µM; further: nearly all actives have a fitted effect of over 65% in size
Sequence of Cytochrome P450 3A4 (Homo sapiens) (P08684 whole entry, looked up): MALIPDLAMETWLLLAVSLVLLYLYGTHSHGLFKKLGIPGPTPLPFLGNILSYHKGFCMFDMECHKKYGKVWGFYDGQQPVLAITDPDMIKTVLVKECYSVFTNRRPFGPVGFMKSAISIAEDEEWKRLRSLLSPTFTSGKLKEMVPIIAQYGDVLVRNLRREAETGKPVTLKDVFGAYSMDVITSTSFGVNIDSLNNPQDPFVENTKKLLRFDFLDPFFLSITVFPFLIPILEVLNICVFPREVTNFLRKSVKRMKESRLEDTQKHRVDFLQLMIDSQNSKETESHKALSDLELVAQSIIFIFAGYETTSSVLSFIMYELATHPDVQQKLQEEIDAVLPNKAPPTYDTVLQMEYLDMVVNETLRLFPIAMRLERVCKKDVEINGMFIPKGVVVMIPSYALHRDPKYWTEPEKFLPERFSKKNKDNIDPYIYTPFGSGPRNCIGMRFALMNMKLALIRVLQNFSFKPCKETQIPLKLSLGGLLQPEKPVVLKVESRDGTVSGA
Method in brief: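 20nM CYP3A4 + 25uM Luciferin-PPXE (=KM), 200mM KPO4; cpd 10 min RT; NADPH regen, 60 min RT; stop w/ detection buffer, 20 min; luminescence. Normalized to 57 uM ketoconazole.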

[10] = biological target: Peroxisome proliferator-activated receptor alpha (Homo sapiens) (UniProt Q07869); experiment: qHTS assay for small molecule agonists of the peroxisome proliferator-activated receptor alpha (PPARalpha) signaling pathway (AID 651778); conditions: PathHunter PPARalpha complementation, chemiluminescence, 6 h; max response: active compounds read high; further: potency means the concentration at half of the fitted maximal effect; on max response: % of control where 0% means no effect
Sequence of Peroxisome proliferator-activated receptor alpha (Homo sapiens) (Q07869 whole entry, looked up): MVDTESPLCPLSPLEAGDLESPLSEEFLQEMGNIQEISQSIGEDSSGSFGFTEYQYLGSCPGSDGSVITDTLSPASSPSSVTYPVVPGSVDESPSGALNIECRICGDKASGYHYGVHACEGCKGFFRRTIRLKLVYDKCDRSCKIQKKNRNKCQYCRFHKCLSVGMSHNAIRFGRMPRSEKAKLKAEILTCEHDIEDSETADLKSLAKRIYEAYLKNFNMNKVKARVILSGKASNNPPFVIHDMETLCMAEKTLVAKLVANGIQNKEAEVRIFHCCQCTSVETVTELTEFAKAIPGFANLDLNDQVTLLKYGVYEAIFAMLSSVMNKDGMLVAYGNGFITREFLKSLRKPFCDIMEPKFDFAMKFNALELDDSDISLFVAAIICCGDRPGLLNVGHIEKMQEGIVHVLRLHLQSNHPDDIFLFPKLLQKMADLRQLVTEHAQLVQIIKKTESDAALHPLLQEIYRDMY
Method in brief: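 Cells plated at 2,000/well and held overnight at 37 C, 5% CO2, then compound added by pin tool for 6 hr; after PathHunter detection reagent and 60 min at room temperature, chemiluminescence from enzyme complementation was read.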

[11] = qHTS assay for cell viability of HEK293 cells (AID 743288); conditions: ATP luminescence (CellTiter-Glo), 18 h; max response: active compounds read low; further: nearly all actives have a fitted effect of over 50% in size; further: potency means the concentration at half of the fitted maximal effect; on max response: on the % scale 0 is the no-effect control and ±100 the full control effect
Method in brief: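 Luminescent ATP quantitation served as the viability read-out. Cells (parental HEK293, 2,000/well) received compounds after at least 5 h at 37 C and were exposed for 18 h before a 30 min room-temperature reagent step.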

[12] = qHTS assay for cell viability of the p53RE-bla HCT-116 cell line (AID 743292); conditions: p53RE-bla HCT-116 viability, ATP luminescence, 16 h; series mostly up to 95 µM; further: nearly all actives have a fitted effect of over 55% in size; further: potency means the concentration at half of the fitted maximal effect; on activity change, negative = cytotoxicity: on the % scale 0 is the no-effect control and ±100 the full control effect
Method in brief: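 Quantitative high-throughput format: compounds in DMSO were pinned onto p53RE-bla HCT-116 cells (4,000/well) and incubated 16 h at 37 C. Total intracellular ATP, read by CellTiter-Glo luminescence, reflects viable cell number.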

[13] = biological target: Mitogen-activated protein kinase 10 (Mus musculus) (UniProt Q61831); experiment: JNK3 AlphaScreen Assay (AID 530; active means well fitted curve in either direction with a large enough effect, not every such curve was filed as active;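 further: kinase came from lysate of stimulated human HepG2 cells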; further: potency means the concentration at half of the fitted maximal effect); conditions: JNK3 lysate, c-Jun phosphorylation; series mostly up to 57.1 µM
Method in brief: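 JNK3 came from HepG2 lysates pre-activated with IL-1beta and TNF-alpha and phosphorylated biotinylated GST-cJun (1-79) at 10 uM ATP, pH 7.6, room temperature. Compounds were titrated. AlphaScreen signal used anti-phospho-cJun (Ser73) antibody.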

[14] = Cell Viability - BJ (AID 421; calls by dose curve;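 further: potency means the concentration at half of the fitted maximal effect; cells exposed to compound for 40 hours at 37 °C before readout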); conditions: BJ fibroblast viability, qHTS
Method in brief: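 Luminescent ATP signal (CellTiter-Glo, 20 min at room temperature) served as the read-out of viable BJ cells after 40 hours of compound treatment. Responses were scaled between DMSO and 100 uM tamoxifen, and AC50 values were obtained by Hill modeling.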

[15] = NFAT Signaling Pathway (AID 444; active means well fitted curve in either direction with a large enough effect, not every such curve was filed as active;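 further: carbachol stimulus at about its EC50 of 1 µM final; on the % scale 0 is the no-effect control and ±100 the full control effect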); conditions: Jurkat NFAT-bla M1, carbachol, beta-lactamase ratio, 5 h; at 17.2 µM (top of the series) unless noted
Method in brief: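 Jurkat cells carrying an NFAT-driven β-lactamase reporter and co-transfected muscarinic M1 receptor were treated with compound plus carbachol (1 uM final, an EC50 level) for 5 h at 37 °C. CCF4 loading followed for 1 h at RT; 460/530 nm ratio gave %activity.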

[16] = Stat Signaling Pathway (AID 446; active means well fitted curve in either direction with a large enough effect, not every such curve was filed as active;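 further: ME-180 cervical cancer cells given 40 pM IL-6 alongside compound; SIE-controlled beta-lactamase reporter measured as 460/530 nm FRET emission ratio; on the % scale 0 is the no-effect control and ±100 the full control effect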); conditions: ME-180 SIE beta-lactamase reporter, IL-6 stimulated, 5 h; at 17.2 µM (top of the series) unless noted
Method in brief: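 ME-180 SIE-bla cells; overnight plating; cpd + IL-6 40 pM, 5 h, 37 C; LiveBLAzer 2.5 h RT; 460/530 nm emission ratio. Normalized to 300 pM IL-6 and 125 nM JAK inhibitor controls.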

[17] = biological target: Glucocorticoid receptor (Homo sapiens) (UniProt P04150); experiment: GR-GFP Redistribution (AID 450;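 active means compounds whose dose series gives a full or clear partial fitted curve of increased nuclear translocation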; further: potency means the concentration at half of the fitted maximal effect); conditions: U2OS GR-GFP nuclear translocation, laser cytometry, 2 h; series mostly up to 20.6 µM
Sequence of Glucocorticoid receptor (Homo sapiens) (P04150 whole entry, looked up): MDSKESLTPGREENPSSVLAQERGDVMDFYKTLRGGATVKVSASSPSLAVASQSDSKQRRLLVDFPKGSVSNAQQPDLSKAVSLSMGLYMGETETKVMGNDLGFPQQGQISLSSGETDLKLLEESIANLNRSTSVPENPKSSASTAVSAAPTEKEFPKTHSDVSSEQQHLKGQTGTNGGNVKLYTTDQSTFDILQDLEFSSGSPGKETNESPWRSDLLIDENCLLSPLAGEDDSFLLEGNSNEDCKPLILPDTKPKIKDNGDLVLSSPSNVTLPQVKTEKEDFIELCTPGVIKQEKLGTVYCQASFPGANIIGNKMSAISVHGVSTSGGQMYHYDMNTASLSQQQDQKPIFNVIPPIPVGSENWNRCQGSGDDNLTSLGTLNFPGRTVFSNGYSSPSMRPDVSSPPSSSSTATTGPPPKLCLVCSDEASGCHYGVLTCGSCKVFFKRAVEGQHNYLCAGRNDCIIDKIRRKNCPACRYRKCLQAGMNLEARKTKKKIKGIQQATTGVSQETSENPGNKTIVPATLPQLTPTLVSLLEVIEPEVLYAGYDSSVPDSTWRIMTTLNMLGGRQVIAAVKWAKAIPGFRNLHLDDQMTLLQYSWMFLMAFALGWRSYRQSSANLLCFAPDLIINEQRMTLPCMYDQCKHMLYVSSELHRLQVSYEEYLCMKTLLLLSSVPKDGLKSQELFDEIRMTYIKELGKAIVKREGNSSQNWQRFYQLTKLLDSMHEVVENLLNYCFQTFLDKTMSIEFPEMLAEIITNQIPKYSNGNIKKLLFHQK

Cc1cc(Nc2ccc(O)cc2)ccc1N
active: Potency [1] 87 µM | activity change, negative = cytotoxicity [2] -119% | Potency [3] 6.31 µM
inactive: Potency [4] | Potency [5] | Potency [6] | Potency [7] | outcome [8] | Potency [9] | max response [10] -7.64% | max response [11] -27% | Potency [12]

Cc1ccc(S(=O)(=O)Oc2ccc(N=Nc3ccc(-c4ccc(N=Nc5c(O)ccc6cc(S(=O)(=O)O)cc(S(=O)(=O)O)c56)c(C)c4)cc3C)cc2)cc1
inactive: Potency [5] | Potency [6] | Potency [7] | outcome [8] | Potency [9] | max response [10] -11.2%
active: Potency [13] 0.2 µM | Potency [4] 31.6 µM

Cc1cc(O)c(C(C)(C)C)cc1Sc1cc(C(C)(C)C)c(O)cc1C
inactive: Potency [13] | Potency [7] | Potency [9]
active: Potency [14] 43.8 µM | Potency [1] 23 µM | Potency [2] 12.6 µM | Potency [3] 31.6 µM | Potency [4] 25.1 µM | Potency [5] 63.1 µM | Potency [6] 50.1 µM | Potency [10] 11.2 µM and 4.47 µM | Potency [11] 70.8 µM and 50.1 µM | Potency [12] 28.2 µM and 25.1 µM

CCOc1cc2nc(-c3ccc(OC)c(OC)c3)nc(N3CCOCC3)c2cc1OC
inactive: activity change, negative = inhibition [15] -10.2% | activity, negative = inhibition [16] -21.5% | Potency [17] > 20.6 µM

Cc1cc(OCCN2CCCCC2)nc2ccccc12
inactive: activity change, negative = inhibition [15] -29.3% | activity, negative = inhibition [16] 9.41% | Potency [17] > 20.6 µM

O=Cc1ccc(Cl)c(Cl)c1
inactive: Potency [14] > 92 µM | Potency [1] > 92 µM | Potency [13] | Potency [2] | Potency [3] | Potency [4] | Potency [5] | Potency [6] | Potency [7] | outcome [8] | max response [10] 1.8% | max response [11] -7.75% | Potency [12]

O=C1OC2(c3cc(Br)c(O)c(Br)c3Oc3c2cc(Br)c(O)c3Br)c2c(Cl)c(Cl)c(Cl)c(Cl)c21
active: Potency [2] 3.98 µM | Potency [12] 39.8 µM
inactive: Potency [14] > 92 µM | Potency [1] > 92 µM | Potency [4] | Potency [5] | Potency [6] | Potency [7] | outcome [8] | Potency [9] | max response [10] 0.0759% | max response [11] -29.6%

O=C=Nc1ccc(Cc2ccc(N=C=O)cc2)cc1
inactive: Potency [14] > 92 µM | Potency [1] > 92 µM | Potency [2] | Potency [3] | Potency [4] | Potency [5] | Potency [6] | Potency [7] | outcome [8] | Potency [9] | max response [10] -0.535% and -0.74% | max response [11] 9.46% and -11.9% | Potency [12]

Source: PubChem BioAssay (NCATS)
